From the OligoGym collection

The sequences below were run against NEFH (assay: pooled miR-30 sensor sort-seq; sequence = guide strand). Settings: shRNA.
Also: reference of the scale not given here.

| Sequence | sensor-assay potency score (higher = more potent) |
| --- | --- |
| TTGGTGTCTTTTTTCTCCGGTG | -0.602 |
| TTTTTTCTTATCTTCAGCCTCT | 0.587 |
| TTGGCTTCTTCCTTCACTGGGG | 0.0706 |
| TTTGGGTTTAGCGTCTTCCTTC | -0.21 |

The sequences below were run against NEIL1 in the same assay as above. Settings: shRNA.

| Sequence | sensor-assay potency score (higher = more potent) |
| --- | --- |
| TCTTAGGAAGGTCTCTCTTTGC | -1.22 |
| TTCTTTTTGCGGGACTTGCGCC | -1.12 |
| ATGTCAGCCTTGACCTTCCGGG | -0.984 |
| TACTCCTGCAAGACACAGGGCC | -0.384 |
| TGAGTGACATAGCTCCAGCAGG | -1.15 |
| TTGCAGTCCTCTTAGGAAGGTC | -0.51 |
| TGGGATGTCAGCCTTGACCTTC | -1.09 |
| TTGGTCCTTATCTTCTGGCTCA | -0.526 |
| TATCTTCTGGCTCAGGGTCAGC | -1.69 |
| TTTCGTAGCACACTCTCCCTGA | 0.529 |
| TCTGTCCTCAGGACTCAGCTGT | -0.0425 |
| TGAACTGCTGGTACTCCTGCAA | -0.0198 |

Each sequence was assayed against NEK11 in the same assay as above. Settings: shRNA.

| Sequence | sensor-assay potency score (higher = more potent) |
| --- | --- |
| TTTTGTTGAAGCACGTATCTTC | 0.706 |
| TTAGGTTCTGTAGCTGCTCATC | -0.837 |
| TTCTCTGGTCTTTCTAACGCTA | -0.53 |
| TATATGAGCAGCCTCCTTCTGA | -0.668 |
| TTAGAAGTCGAGAAACTCCAAA | -0.797 |
| TTTGTGTCTAGAGAAGTGCAAC | -1.07 |
| TAAGTCTCGATGAAGTATCCTC | -0.275 |
| TTTTCTGTACTTCTGACAGTGC | -0.562 |
| TTCGCTAGCATTCTGATGCCTT | 0.204 |
| TTCCTGAATTTTATCGTCCAGA | -0.793 |
| ATGGAGTACATCAACACTCAGC | -1.37 |
| TACATCAACACTCAGCTGCTGA | -0.0516 |

These sequences were tested against NEK7 in the same assay as above. Settings: shRNA.

| Sequence | sensor-assay potency score (higher = more potent) |
| --- | --- |
| TAGTTCATTATCTTCAATGAAT | -1.2 |
| TATATCTCTATGCATGACTCTT | -0.469 |
| TTGAGCTGAAAAACCGGCCAAG | -1.05 |
| TCTCATATAGTAGACAGCCAAG | -1.88 |
| TCTATCTTCTTACACAGTGAGT | -1.04 |
| TTTTCATGTATTCTCTCTGGAG | -0.779 |
| TAAACTTCACTAAATTGTCCGC | -0.329 |
| TTAAAATGCTTGATCATTCTGG | 0.745 |
| TAGGTCGCCAGCATCTGCTAGT | -0.288 |
| TAAACATAGGTGACGTCTGGTC | -1.09 |
| TTAGCTGGTTTTATATCTCTAT | -0.684 |
| TAATGAACACATTAGCTGGTTT | -0.362 |
